Source: PubChem
VP16 counter – inhibits Gal4-VP16 luciferase reporter, ROR gamma counter-screen | Drosophila S2 Gal4-VP16 UAS-luciferase, luminescence, 20 h | Potency, µM (doses to about 53.6 µM), inactives show at the top dose activity, negative = inhibition, usual class: inhibitors | 3.5% of 310,000 active;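 note: Gal4-VP16 expression switched on by copper sulfate through the metallothionein promoter; % is set by controls: 0 for no effect and ±100 for the full control effect; nearly all actives have a fitted effect of over 50% in size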
PINK1 modulator – modulators of PINK1 expression | PINK1 immunofluorescence, high-content cytometry, 24 h | Potency, µM (titrated, usually from 76.6 µM), inactives show at the top dose activation (PINK1 increase), usual class: activators | 0.2% of 410,000 active | AID 624263; active = well fitted activation curve with a large enough effect; inconclusive = small, poorly fitted or top-dose-only effect; cell line not stated here; note: % of control where 0% means no effect; nearly all actives have a fitted effect of over 65% in size
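Decision-based qHTS: stable cells, 24 h exposure to five compound concentrations, CCCP as control. Fixed cells stained for PINK1 plus nuclear, mitochondrial and cell markers, cytometer read.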
Sfp inh – inhibitors of Bacillus subtilis Sfp phosphopantetheinyl transferase; Q9F4F7; Biochemical Sfp PPTase activity, qHTS; Potency, µM, inactives show largest response in the series, negative = inhibition, actives largely listed as inhibitors; 3.5% of 310,000 active;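 note: the enzyme is Sfp with the accession as filed and its product quenches rhodamine fluorescence; 0% = enzyme reaction without inhibitor and -100% = no enzyme wells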
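Fluorescence-quenching assay with 15 nM Sfp, 5 uM rhodamine-CoA and 12.5 uM BHQ-2-labelled ybbR peptide in pH 7.6 Hepes/MgCl2 buffer. Enzyme was pre-incubated with compound for 15 min at room temperature. Rate was taken from the 30-min fluorescence change (525/598 nm).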
ClpP mod – qHTS Assay for Activators of ClpP. ATP-dependent Clp protease proteolytic subunit (Bacillus subtilis (strain 168)), P80244. AID 651965, 2013. purified B. subtilis ClpP, FRET peptide cleavage, 20 min. 1.9% of 340,000 active. Potency, µM (titrated, usually from 57.5 µM), without a hit: at the top dose activity change, negative = active; active = well fitted falling curve with a large enough effect; inconclusive = small, poorly fitted or top-dose-only effect; inactive = no such curve, though single readings can be large or run the other way; note: the source files actives as falling curves though it sought activators and does not explain the sign; nearly all actives have a fitted effect of over 65% in size
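FRET quenching reversal measured ClpP activation: 10 microg/mL B. subtilis ClpP at pH 8 with the FRET-FV decapeptide, read at 430 nm after 320 nm excitation. The 20-min minus 0-min signal was scaled between DMSO/no-enzyme wells and ADEP (5.8 microM final).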
RORgamma inh – inhibitors of mouse ROR gamma transcriptional activity; Drosophila S2 Gal4-RORgamma UAS-luciferase reporter, 20 h; Potency, µM (doses to about 53.6 µM), for the others: at the highest dose activity change, negative = inhibition, actives largely listed as inhibitors; 5.4% of 310,000 active; note: % is set by controls: 0 for no effect and ±100 for the full control effect; nearly all actives have a fitted effect of over 60% in size
Target sequence (P51450 whole entry, looked up, the tested form may be a part): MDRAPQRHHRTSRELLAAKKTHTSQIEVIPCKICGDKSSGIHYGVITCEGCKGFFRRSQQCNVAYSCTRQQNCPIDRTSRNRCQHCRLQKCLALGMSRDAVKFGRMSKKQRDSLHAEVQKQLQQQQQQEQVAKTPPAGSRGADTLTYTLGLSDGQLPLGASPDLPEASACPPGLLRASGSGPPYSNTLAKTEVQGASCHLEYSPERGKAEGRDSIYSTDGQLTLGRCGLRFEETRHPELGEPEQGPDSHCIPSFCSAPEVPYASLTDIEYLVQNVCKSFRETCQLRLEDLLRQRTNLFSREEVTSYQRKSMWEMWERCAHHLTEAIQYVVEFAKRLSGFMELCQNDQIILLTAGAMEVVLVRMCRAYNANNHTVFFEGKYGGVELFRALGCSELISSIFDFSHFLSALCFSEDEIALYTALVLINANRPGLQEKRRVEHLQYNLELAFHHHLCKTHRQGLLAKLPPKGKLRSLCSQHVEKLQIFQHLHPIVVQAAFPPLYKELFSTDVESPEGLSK
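In this cell-based reporter format, copper sulfate (700 uM final) drives Gal4–ROR gamma fusion expression from a metallothionein promoter in Drosophila Schneider cells; compounds preincubated 1 hr, reporter read after 20 hr at ambient temperature.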
Epigenetic derep – derepresses silenced GFP reporter in murine cells; murine LDR cells, GFP reporter derepression, 30 h; Potency, µM (top dose mostly 53.9 µM), for the others: top-dose GFP activation, usual class: activators; 0.2% of 280,000 active; AID 1865; note: % of control where 0% means no effect; nearly all actives have a fitted effect of over 60% in size
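Murine LDR cells carrying a silenced, genomically integrated CMV-driven GFP reporter were exposed to compound for 30 hours at 37 C. After PBS washes, GFP-positive cells (20–120 um objects) were counted by laser-scanning microplate cytometry.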
Numbers without * were called inactive; ? = inconclusive; · = no result shown; [ ] = another dose, or the depositor's remark. Compounds with a hit are over-represented: about 8.1% of the library has one in this group of screens. Unless noted, calls come from the whole dose curve; as a rule, active = well fitted curve in the direction sought with a large enough effect; inconclusive = small, poorly fitted or top-dose-only effect, or another doubt; inactive = no such curve, though single readings can be large; an effect the other way counts as inactive or inconclusive. Potency is the fitted concentration of half-maximal effect.

SMILES | VP16 counter | PINK1 modulator | Sfp inh | ClpP mod | RORgamma inh | Epigenetic derep
Cc1ccccc1NC(=O)c1ccc(-n2cncn2)nc1 | -6%[0.365 µM] | 2%[38.3 µM] | 14% | 1% | 18µM* | -7%
CCOC(=O)c1c(NC(=O)Cn2nnc(-c3ccc(Cl)cc3)n2)sc(C)c1C | 1% | 12% | -1% | 25µM* | -7% | -1%
CC1CC(C)(C)NC(=S)N1CC(=O)NCc1ccccc1Cl (stereo unspecified) | ? | 1% | 7% | 1% | ? | 0%
CC(=O)Nc1cc(-c2ccc(C(=O)N3CCOCC3)cc2)cn2c(-c3ccccc3)cnc12 | · | 5% | · | 25µM* | · | ·
CSc1ccc(CCNC(=O)c2c(C)oc3ncn(C)c(=O)c23)cc1 | · | 1% | · | -2% | · | -1%
COc1cccc(NC(=O)CN(C)C(C)C(=O)Nc2cc([N+](=O)[O-])ccc2Cl)c1 (stereo unspecified) | 17% | 1% | 0% | 32µM* | 12% | -2%
COc1nccnc1NS(=O)(=O)c1ccc(NC(=S)NC(=O)c2ccc(F)cc2)cc1 | 6% | -1% | 50µM* | 1% | -13% | 0%
Cc1cc(C)nc(SCc2cccc(C(=O)O)c2)n1 | -27% | · | 21% | -1% | -26% | -1%
Cc1ccccc1N=Nc1c(C)[nH]n(-c2ccccc2)c1=O | -9% | 3% | 20% | · | -14% | 0%
C=C1C=C(C)n2ncc(C(=O)NCCCCCC)c2N1 | · | -1% | · | 4% | · | ·
C#CC(C)OC(=O)Nc1cccc(Cl)c1 (stereo unspecified) | 3% | · | 1% | · | ? | ·
CC(=O)Nc1ccc(-n2c(CCC(=O)O)ccc2-c2ccc(C)cc2)cc1 | · | 0% | · | -8% | · | 3%
O=C(COc1ccccc1C(=O)Nc1cccc([N+](=O)[O-])c1)Nc1ccc(Br)cc1 | · | 1% | · | -2% | · | ·
O=C1Nc2cc(C(=O)NCCCN3CCCC3)ccc2S/C1=C\c1ccccc1 | -19% | -1% | -29% | 0% | -34% | ·
CCOC(=O)CC1=C(C(=O)OCC)C(c2ccc(OC)cc2OC)C(C#N)=C(N)O1 (stereo unspecified) | 3% | 7% | 79µM* | -1% | 6% | 4%
CCOC(=O)Cc1c(C)nc2c(-c3cccc(Br)c3)c[nH]n2c1=O | 14µM* | -1% | 10% | 14µM* | 4.5µM* | 0%
O=C(NCCc1ccncc1)Nc1ccccc1Cl | 5% | -1%[38.3 µM] | 18% | 0% | 13% | -1%
CCOC(=O)C1=C(C)NC(=S)NC1c1ccc(-c2cccc(Cl)c2C)o1 (stereo unspecified) | 8.9µM* | 13% | 56µM* | -4% | 4µM* | 0%
Cc1[nH]c2ccccc2c1C(C[N+](=O)[O-])c1ccco1 (stereo unspecified) | -8% | 0% | -7% | · | -1% | 0%
O=C(CCc1ccccc1)Nc1nc2c(F)cc(F)cc2s1 | ? | 10% | 35µM* | · | 3% | 0%
COc1cc(/C=C2\SC(=S)N(NS(=O)(=O)c3ccccc3)C2=O)cc(OC)c1OC | ? | 0% | 79µM* | · | ? | 0%
COc1ccc(Cc2nc3ccc(C(=O)NCCCN4CCN(C)CC4)cc3o2)cc1 | · | 1% | · | -14% | · | 1%
COc1ccc2nc(C)cc(SCC(=O)NNC(=O)COc3cccc4ccccc34)c2c1 | 8.9µM* | -2% | ? | -8% | ? | 0%
O=C1NC(=O)C(c2ccc(Cl)cc2Cl)N1 (stereo unspecified) | · | -3% | · | 1% | · | ·
O=C(Nc1nc2ccccc2s1)c1ccc(F)cc1 | ? | -1% | 11% | 0% | 4.5µM* | -4%
COc1ccc2c(c1)cc1c(=O)n(CC(=O)NCc3ccco3)nc(C)n12 | · | 1% | · | -14% | · | 3%
Cc1ccc(S(=O)(=O)NCc2ccncc2)c(C)c1C | 0% | 2% | 45µM* | · | ? | 0%
CCn1c(N2CCN(Cc3ccc([N+](=O)[O-])cc3)CC2)nc2ccccc21 | 4% | -1% | -14% | 0% | -17% | ·
COc1ccc(NC(=S)Nc2ccc(S(=O)(=O)N3CCCCC3)cc2)cc1 | · | 0% | · | -1% | · | ·
